Assay [1] concerns Tov-21-G. Put plainly: Primary qHTS to identify gynecologic anti-cancer compounds using libraries of approved drugs and bioactive compounds (AID 1345084). Also: nearly all actives have a fitted effect of over 55% in size. Particulars: Gynecologic cancer cell panel viability, ATPlite luminescence, 48 h; series mostly up to 57.5 µM. In outline: (§1)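 48 h compound exposure at 37 C, 5% CO2; five-point qHTS. ATPlite luminescence readout of cell ATP.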
A general note: qHTS replaces the single test concentration by a dilution series.

Assay [2] relates to Tov112D. The assay is described as above. The settings on record: Gynecologic cancer cell panel viability, ATPlite luminescence, 48 h; series mostly up to 57.5 µM. In outline:
as §1
(In general: ATP-based viability assays read luminescence as a measure of living cells.)

Assay [3] is described as follows: qHTS assay to identify inhibitors of the type 1 interferon - major histocompatibility complex class I in skeletal muscle: Counter screen cell viability and HiBit confirmation (AID 1347412). As to all read-outs here: nearly all actives have a fitted effect of over 60% in size. The settings on record: iHSKM muscle cells + IFN-b, HiBiT or CellTiter-Glo, 24 h; for activity change, negative = inhibition: at 45.9 µM (top of the series). The method in brief: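 Myoblasts (C25cl48, HLA-B HiBiT) seeded in medium without dexamethasone, IFN-b 4 ng/ml added except unstimulated columns; 1 hr later compounds pinned (12-pt 1:3, top 46 uM final). Incubated 24 hrs, lysed 10 min, luminescence measured.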

Inconclusive results are not listed. Unmarked numbers belong to inactive results. Activity calls are given as the source filed them. Calls follow the shape of the dose curve; as a rule, active = well fitted curve in the direction sought with a large enough effect; inconclusive = small, poorly fitted or top-dose-only effect, or another doubt; inactive = no such curve, though single readings can be large; an effect the other way counts as inactive or inconclusive.
% is scaled to controls: 0 for no effect and ±100 for the full control effect; potency is read from the fitted curve at half-maximal effect.

Consider `Nc1nccc(Oc2ccc(NC(=O)c3c[nH]cc(-c4ccc(F)cc4)c3=O)cc2F)c1Cl`, for which the Potency entry in assay [1] and in assay [2] was “inactive” throughout. Also, in assay [3] (Viability), the activity change, negative = inhibition was 1.85%.

In the case of `COc1ccc(F)c(F)c1C(=O)c1cnc(NC2CCN(S(C)(=O)=O)CC2)nc1N`, the Potency in assay [2] was 7940 nM (active); in assay [3] (HiBiT), 1110 nM (active). Also, in assay [3] (Viability), the activity change, negative = inhibition is 14.1%.

Turning to `CNC(=O)c1c(F)cccc1Nc1nc(Nc2cc3c(cc2OC)CCN3C(=O)CN(C)C)nc2[nH]ccc12`, the Potency result in assay [1] and in assay [2] was “inactive” each time. Also, the Potency in assay [3] (Viability) is 24900 nM (active).

`COc1ccc(C(=O)CC2(O)C(=O)Nc3c(Cl)ccc(Cl)c32)cc1` (configuration not stated): the Potency in assay [2] is 3980 nM (active).

In the case of `CNC(=O)c1nn(C)c2c1C(C)(C)Cc1cnc(Nc3ccc(N4CCN(C)CC4)cc3)nc1-2`, the Potency was 2240 nM (active) in assay [2] and 1980 nM (active) in assay [3] (HiBiT). Moreover, the activity change, negative = inhibition in assay [3] (Viability) is 28.9%.

As to `CC1(C)CC(=O)c2c(C(F)(F)F)nn(-c3ccc(C(N)=O)c(NC4CCC(OC(=O)CN)CC4)c3)c2C1` (configuration not stated), the Potency is 355 nM (active) in assay [1] and 55.7 nM (active) in assay [3] (HiBiT).

Take `CC(C)CC(=O)Nc1n[nH]c2c1CN(C(=O)C1CCN(C)CC1)C2(C)C`: the Potency in assay [2] was 7940 nM (active); in assay [3] (HiBiT) it was 701 nM (active). The activity change, negative = inhibition in assay [3] (Viability) is 10.8%.

In the case of `O=C(CCCCCCNC(=O)c1cnc(N(c2ccccc2)c2ccccc2)nc1)NO`, the Potency in assay [2] was 28200 nM (active).

`Cc1coc2c1C(=O)C(=O)c1c-2ccc2c1CCCC2(C)C`: the Potency entry in assay [2] is “inactive”.

For the compound `COc1cccc2nc(-c3cccs3)nc(NN3C(=O)C=C(C)C3=O)c12`, the Potency in assay [2] was 891 nM (active); in assay [3] (HiBiT), 2790 nM (active). For the same compound, the activity change, negative = inhibition in assay [3] (Viability) is 41.4%.

On to `CC[C@@]1(O)C(=O)OCc2c1cc1n(c2=O)Cc2cc3cc(O)ccc3nc2-1`, for which the Potency is 3550 nM (active) in assay [1], 79.4 nM (active) in assay [2] and 2790 nM (active) in assay [3] (HiBiT). In addition, the activity change, negative = inhibition in assay [3] (Viability) was 8.39%.

For the origin of these results see PubChem BioAssay (NCATS).
